Data on 123 compounds can be found in PubChem BioAssay AID488969 (Vanderbilt High Throughput Screening Facility, 2010).

Structures are written as SMILES. Where “and” joins values, the source holds several entries; their conditions need not be identical. Identical values can stand only once. The full ranking holds about 110,000 compounds; the median of “z-score” is about -0.1, and the highest 2% start at about 2. Shown is part of a subset that was picked to be rich in the highest values. Calls of active or inactive are those of the source.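 The calls were made as follows: active = z-score in the third read window above 3 or below -3; inactive = the rest.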

Chain of Metabotropic glutamate receptor 8 (Rattus norvegicus) (P70579 whole entry, looked up): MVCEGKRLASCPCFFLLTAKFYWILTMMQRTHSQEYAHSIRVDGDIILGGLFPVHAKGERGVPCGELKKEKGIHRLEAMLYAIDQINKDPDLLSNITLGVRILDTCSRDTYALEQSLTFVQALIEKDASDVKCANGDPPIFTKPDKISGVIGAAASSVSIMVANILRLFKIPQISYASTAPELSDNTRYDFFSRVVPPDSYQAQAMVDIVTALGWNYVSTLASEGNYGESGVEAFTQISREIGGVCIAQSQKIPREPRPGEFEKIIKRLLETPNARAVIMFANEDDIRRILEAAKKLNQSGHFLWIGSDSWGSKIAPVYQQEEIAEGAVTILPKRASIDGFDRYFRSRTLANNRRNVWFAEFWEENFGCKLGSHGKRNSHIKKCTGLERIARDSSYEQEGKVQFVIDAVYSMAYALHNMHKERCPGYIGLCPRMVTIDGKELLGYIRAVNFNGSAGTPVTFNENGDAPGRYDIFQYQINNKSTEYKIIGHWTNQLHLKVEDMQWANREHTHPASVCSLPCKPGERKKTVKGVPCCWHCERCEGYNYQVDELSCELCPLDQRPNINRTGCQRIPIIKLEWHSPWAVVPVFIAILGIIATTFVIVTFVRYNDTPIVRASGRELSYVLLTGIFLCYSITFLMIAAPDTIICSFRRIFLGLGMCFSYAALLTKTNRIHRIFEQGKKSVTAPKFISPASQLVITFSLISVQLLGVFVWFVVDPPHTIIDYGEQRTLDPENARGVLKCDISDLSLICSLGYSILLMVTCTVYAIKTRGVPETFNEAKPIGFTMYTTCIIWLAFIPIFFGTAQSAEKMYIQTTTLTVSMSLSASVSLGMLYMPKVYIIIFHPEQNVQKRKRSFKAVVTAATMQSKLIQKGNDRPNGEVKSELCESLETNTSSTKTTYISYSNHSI

The test has as its target Metabotropic glutamate receptor 8 (Rattus norvegicus) (UniProt P70579). The test is described as follows: rat mGluR8 modulators via GIRK flux, primary screen, cell-based, thallium flux, HTS (AID 488969). The following applies: HEK293 rat mGluR8, GIRK (G protein-gated inwardly rectifying potassium channel) thallium flux, FluoZin2; at 10 µM; stronger effect = higher value; submaximal glutamate (EC20) added with thallium.
The compound `CCOC(=O)Cc1csc(NC(=O)CSc2nc3sc(C(=O)O)c(C)c3c(=O)[nH]2)n1` gave a z-score of 0.0555.
As to `C/C(=N\NC(=S)NC(C)C)c1ccc(Cl)s1`, the z-score is 5.46 (active).
Compound `CN(C(=O)c1ccccc1Cl)C1CCCCC1` yielded a z-score of 0.549.
In the case of `CCc1ccccc1NC(=O)c1cc2sccc2n1C` it was -0.142.
Compound `Cc1cccc(NC2=NC(=S)N(CC#N)C23CCCCC3)c1` yielded a z-score of 1.02.
On to `COc1ccc(/C=C2\CCCc3c2nc2ccccc2c3C(=O)OCC(=O)c2c(N)n(C)c(=O)n(C)c2=O)cc1`, for which the z-score was -0.224.
In the case of `C=CCn1c(SCc2c(C)noc2C)nc2sc3c(c2c1=O)CCC(C)C3` (stereo not drawn) it was 2.65; in that of `CC(C)OC(=O)/C(=C/c1cccnc1)NC(=O)c1ccccc1`, 3.22 (active); in that of `O=C1c2ccccc2C(=O)c2c1ccc(C(=O)N1CCCCC1)c2NCCO`, 0.68.
The compound `CCc1nnc(NC(=O)C2CC(=O)N(c3ccc4c(c3)OCCO4)C2)s1` (stereo not drawn) returned a z-score of -0.124.
As for `O=C(NC(=S)N1CCCCC1)C12CC3CC(CC(C3)C1)C2`, the z-score is 5.6 (active).
Consider `Cc1ccc(/C=N/n2c(-c3ccncc3)n[nH]c2=S)cc1`, for which the z-score was 0.0356.
To `CCOC(=O)C(=O)N=Nc1c(O)[nH]c2ccccc12` belongs -0.0577; to `CN(C(=O)Nc1ccc(S(=O)(=O)N(C)C)cc1)C1CCCCC1`, -0.0267; to `OCCN(CCO)CC(O)COCCC12CC3CC(CC(C3)C1)C2` (stereo not drawn), 0.239.
In the case of `N/C(=N\OC(=O)c1cccc(Br)c1)c1ccc(Br)cc1` it was -0.325; in that of `NC(=O)CCn1nc(-c2ccc(Cl)cc2)c2ccccc2c1=O`, -0.686; in that of `C/C(Cc1ccccc1)=N\NC(=O)c1ccc(F)cc1`, 0.49.
In the case of `CC(=O)Nc1ccc(S(=O)(=O)NC2(C(F)(F)F)NC(=O)N(C3CCCCC3)C2=O)cc1` (stereo not drawn) it was -0.0965; in that of `O=C(Cn1ccc2ccccc2c1=O)N1CCN(Cc2ccc3c(c2)OCO3)CC1`, 0.477.
On to `Cc1ncoc1C(=O)Nc1ccc(Oc2ccccc2)cc1`, for which the z-score came to 2.26.
Regarding `O=C(CSc1ncn(-c2ccccc2)n1)NCc1ccccc1`, the z-score is -0.242.
Take `O=c1c2c(nc3c(-c4ccc(Cl)cc4)c[nH]n13)CCCC2`: the z-score is 12 (active).
In the case of `CC(C)(C)C1CCC2(CC1)NC(=S)N(c1ccccc1)N2` (stereo not drawn) it was 0.0264; in that of `COc1ccc(-c2nc(N)n(C(=O)c3ccc(C)cc3)n2)cc1`, 0.106; in that of `O=C(Cc1cc(=O)[nH][nH]1)N/N=C/C(Cl)=C/c1ccccc1`, -0.191 and -0.199.
In the case of `CCN1CCN(c2cc(C)c3cc(NC(=O)c4ccc(Br)o4)ccc3n2)CC1` it was 3.44 (active); in that of `Cc1ccc(-n2[nH]c(C)c(C=Nc3ccc(S(=O)(=O)Nc4nc(C)cc(C)n4)cc3)c2=O)c(C)c1`, -0.0925.
In turn, `Cc1csc(NC(=O)CSc2nnc(CCNC(=O)c3cccs3)n2C)n1` came in with a z-score of -0.0983.
The compound `Cc1ccccc1C(=O)Oc1cccc(Nc2ncnc3ccccc23)c1` showed a z-score of -1.4.
Compound `O=C(NCCCN1CCCCC1)c1ccc2c(=O)n(CCc3ccccc3)c(=O)[nH]c2c1` returned a z-score of 1.16.
Take `CC(C)=CCC/C(C)=C/C=N/NC(=O)c1ccc([N+](=O)[O-])cc1`: the z-score is 1.52.
`CCOc1ccc(-c2nc(C#N)c(NCc3ccc4c(c3)OCO4)o2)cc1` yielded a z-score of 0.406.
`COc1cc(CNCC(O)c2ccccc2)ccc1OCc1ccc(Cl)nc1` (stereo not drawn) showed a z-score of 1.26.
`O=C(COC(=O)c1sc2ccccc2c1Cl)NC1CCCCC1`: the z-score was -0.479.
To `O=C1NC(=S)S/C1=C\c1ccc(SCc2ccccc2)o1` belongs 6.47 (active); to `COc1ccc2nc(N=Nc3ccc(O)c4ccccc34)sc2c1`, 5.85 (active).
To `COc1ccc(OCCn2nnc(-c3ccc(Cl)cc3)n2)cc1` belongs 0.195; to `Oc1c(Cl)cc(Cl)c2c1NCCC2`, 5.54 (active); to `S=c1[nH]nc(-c2ccccn2)n1/N=C/c1ccccc1`, -0.194.
On to `O=C(Cn1c(C(F)(F)F)nc2ccccc21)c1ccc(Cl)cc1`, for which the z-score was -0.0833.
For `CCCOc1ccc(-c2csc(N)n2)cc1[N+](=O)[O-]`, the z-score was -0.349.
To `O=C(Nc1ccccc1)c1c(F)c(F)c(F)c(F)c1F` belongs -0.122; to `O=C(NC(=S)NCCc1ccccc1)c1ccccc1`, 1.9; to `COc1cc(S(=O)(=O)N(Cc2ccccn2)Cc2ccco2)ccc1-n1cnnn1`, -0.493.
In the case of `CCN(CC)c1ncnc2c1cnn2C` it was -0.228.
The compound `O=C(Cn1c(=O)[nH]c2ccsc2c1=O)NC1CCCCC1` came in with a z-score of -0.236.
`C=CCn1c(-c2ccc(OC)cc2)csc1=Nc1c(C)n(C)n(-c2ccccc2)c1=O` registered a z-score of -0.422.
In the case of `COCCCNC(=O)c1ccc2c(=O)n(CC3CCCO3)c(=S)[nH]c2c1` (stereo not drawn) it was 0.247; in that of `Cn1c(SCC(=O)N2c3ccccc3CCc3ccccc32)nnc1-c1cc2ccccc2cc1O`, -0.13; in that of `CC1(C)CC2CC(C)(CN2C(=S)NC(=O)c2ccccc2Cl)C1` (stereo not drawn), 8.8 (active).
Take `CC(C)(C)c1ccc(-c2n[nH]c(=S)n2C2CCCC2)cc1`: the z-score was 4.4 (active).
To `CCOC(=O)c1ccccc1N1C(=O)CSC1=S` belongs -0.0781; to `COC(=O)c1ccc(NC(=O)C(=O)N2CCN(C(=S)NCCc3ccccc3)CC2)cc1`, -0.154.
In turn, `CCOn1c(=O)c(-c2ccc(Cl)cc2)[n+]([O-])c2ccccc21` returned a z-score of 0.119.
In the case of `O=C(Nc1ccc(Cl)cc1)NC1CCCCC1` it was 0.269; in that of `CCCC(=O)O[C@@H]1C[C@@H](C)N(C(=O)c2ccccc2)c2ccc(C)cc21`, -0.411; in that of `O=C(CCCc1nc(-c2ccccc2)no1)N1CCOCC1`, 0.382.
In turn, `CCn1c(C(=O)N2CCC(C(=O)N3CCN(c4ccccn4)CC3)CC2)cc2sccc21` had a z-score of 0.181.
To `CCc1ccccc1NC(=S)N1CCC(C(=O)c2ccc(F)cc2)CC1` belongs 0.202; to `COc1ccc(CNC(=O)Cc2c(C(=O)O)[nH]c3ccccc23)cc1`, -0.136.
For `Cc1ccnc(NC(=S)NC(=O)c2cccs2)c1`, the z-score is 7.29 (active).
The compound `Cc1cccc(NC(=S)N/N=C/c2c[nH]c3ccccc23)c1` came in with a z-score of -0.0914.
The compound `CCN(CC)S(=O)(=O)c1ccc(NC(=O)C2CCCO2)cc1` (stereo not drawn) yielded a z-score of -0.205.
To `CCC(=O)N1CCc2cc(S(=O)(=O)CCC(=O)NCCc3ccccc3)ccc21` belongs -0.24; to `Cc1nc(SCC(=O)N2CC(=O)Nc3ccccc32)c2c(C)c(C)sc2n1`, -0.286; to `CCCS(=O)(=O)N1CCCC(C(=O)NCCCN(C)c2ccccc2)C1` (stereo not drawn), 0.0444.
Turning to `CC(C)(C)NCC(O)COc1c(F)cc(Br)cc1F` (stereo not drawn), the z-score was determined as 0.622.
Regarding `CCC(C)NC(=O)/C(=C/c1ccco1)c1ccccc1` (stereo not drawn), the z-score is -0.109.
To `COc1ccccc1N1CCN(C(=O)c2ccc(CN3CCc4ccccc4C3)cc2)CC1` belongs -0.0526; to `Cc1ccc([N+](=O)[O-])cc1NC(=S)NC(=O)c1cccs1`, 2.46.
`CCCC(=O)NC(Nc1cccc(C(F)(F)F)c1)C(Cl)(Cl)Cl` (stereo not drawn) registered a z-score of -0.917.
To `COc1ccc2nc(Nc3nc4cc5c(cc4s3)OCO5)sc2c1` belongs 0.175; to `CCn1nc([N+](=O)[O-])c(C(C#N)c2nc3cc(C(F)(F)F)ccc3s2)c(Cl)c1=O` (stereo not drawn), 2.97.
To `COC(=O)c1cc(-c2ccccc2)on1` belongs -1.87; to `CCc1ccc2nc(NC(=O)c3cc(C)on3)sc2c1`, 10.1 (active).
For `O=C(Cc1ccc(Cl)cc1)Nc1cccc(S(=O)(=O)Nc2ccccc2F)c1`, the z-score is 0.371.
In the case of `Oc1oc(-c2cccc3ccccc23)nc1/C=N/c1nccs1` it was 7.77 (active).
In the case of `CN(C)c1nc2ccccc2c(N)c1-c1ccccc1` it was 3.06 (active).
To `CCCCOc1ccc(-c2cc(C(=O)NNC(=S)NCC)c3ccccc3n2)cc1` belongs -0.155; to `Cc1c2cccn2cc[n+]1C`, -0.16; to `Oc1c(CN2CCc3ccccc3C2)cc(Cl)c2cccnc12`, 2.72.
Take `Cc1[nH]n2c(=O)cc(C(C)(C)C)nc2c1-c1ccccc1`: the z-score is 4.43 (active).
In the case of `COc1ccc(C(=O)NN=C(Cc2ccccc2)Cc2ccccc2)cc1OC` it was -0.165; in that of `O=c1c2ccccc2c(-c2ccccc2)nn1Cc1ccc(Cl)cc1`, -0.152; in that of `CCC1CCCCN1C(=O)C1CC(c2cc(Cl)c(OC)cc2OC)=NO1` (stereo not drawn), -0.518.
As to `CC(C)(C)N=C1NN=C(c2cc3ccccc3o2)CS1`, the z-score was -0.336.
To `Cc1cccc(NC(=S)NNC(=O)c2ccc(Br)o2)c1` belongs 1.14; to `O=[N+]([O-])c1ccc(-c2csc(N3CCc4ccccc4C3)n2)cc1`, -0.0911; to `O=C(NCCc1ccccc1F)/C(=C/c1cccnc1)NC(=O)c1ccccc1`, 0.0991.
With `Cc1nccn1CC(O)Cn1c2ccccc2c2ccccc21` (stereo not drawn), the z-score came to 2.
As for `c1ccc(Cn2c(Sc3nnnn3-c3ccccc3)nnc2-c2ccccc2)cc1`, the z-score is 0.223.
To `CSc1ncc(Cl)c(C(=O)Nc2nnc(SC)s2)n1` belongs -0.194.
The compound `Cc1nn(CC(=O)Nc2ccc(S(=O)(=O)N(C)C)cc2)c(C)c1[N+](=O)[O-]` came in with a z-score of -0.0283.
In the case of `Cc1ccccc1NC(=O)Nc1ccccc1Br` it was -0.375; in that of `N=c1n(Cc2ccccc2)c2ccccc2n1CC(O)COc1ccccc1` (stereo not drawn), 0.257.
`CCN(CC)C(=O)COc1ccc2oc(C)c(C(=O)OC(C)C)c2c1` gave a z-score of -0.537.
To `S=C(NCc1cccs1)Nc1ccc(Cl)cc1` belongs 0.118; to `COCCNC(=O)/C(C#N)=C/c1ccc(-c2ccc(S(=O)(=O)N3CCOCC3)cc2)o1`, -0.137.
In the case of `CCN(CC)CCCNC(=O)c1cc(-c2ccc(Cl)cc2)on1` it was 1.7.
Take `c1nc(N2CCC3(CC2)OCCO3)c2c3c(sc2n1)CCCC3`: the z-score was -1.04.
With `CCn1ncc(Cl)c1C(=O)Nc1ccncc1`, the z-score was found to be -0.171.
Regarding `Cc1ccnc(NC(=S)NC(=O)/C=C/c2ccco2)c1`, the z-score is 3.2 (active).
In the case of `O=C(Nc1ccccc1)Nc1ccc(C(=O)N2CCOCC2)cc1` it was -0.0267.
In turn, `Cc1c(CN(C)CCc2ccccc2)c(=O)n(-c2ccccc2)n1C` gave a z-score of -0.04.
In the case of `CNc1nc(Cl)nc(NC(C)(C)C)n1` it was 7.77 (active).
Consider `Cc1ccc(-n2[nH]c(C)c(C=Nc3ccc(S(=O)(=O)Nc4nccs4)cc3)c2=O)cc1`, for which the z-score was -0.363.
Turning to `COc1ccc(Oc2coc3cc(OC(=O)N4CCOCC4)ccc3c2=O)cc1`, the z-score was -0.0315.
As to `O=C(Cn1cnc2c(nnn2-c2ccc(F)cc2)c1=O)NCc1ccco1`, the z-score was -0.127.
As for `COc1ccc(-c2noc(CSc3nnc(Cc4ccccc4)n3-c3ccc(Cl)cc3)n2)cc1`, the z-score is 0.663.
Compound `N=C(CC1CC(=O)NC(=O)C1)C1=C(O)CCCC1=O` registered a z-score of 2.31.
With `Cc1cc(NC(=O)CSc2nc3ccsc3c(=O)n2NC(=O)c2ccccc2)no1`, the z-score is 3.32 (active).
Regarding `COc1ccc(/C=N/n2c(=O)[nH]c3c([nH]c4ccc(C)cc43)c2=O)cc1CN1CCOCC1`, the z-score was -0.0345.
In turn, `O=C(NC1CCCCC1)N(C1=NCCCCC1)c1ccc(Br)cc1` showed a z-score of -0.204.
In the case of `CCN(CC)CCn1c(=S)[nH]c2cc3c(cc2c1=O)OCO3` it was -0.565.
The compound `CCN(CC)CCn1c(SCC(=O)NCc2ccco2)nc2c(sc3ccccc32)c1=O` showed a z-score of -0.759.
To `Cc1sc2ncnc(NCc3ccco3)c2c1C` belongs -0.47; to `COc1ccc(N(CC(=O)NCc2ccco2)S(C)(=O)=O)cc1Cl`, -0.0738; to `O=[N+]([O-])c1cc(/C=N/N2CCN(C3c4ccccc4-c4ccccc43)CC2)ccc1Cl`, 0.148.
In the case of `CCCCC(=O)Nc1ccccc1C(=O)N1CCOCC1` it was 0.0261; in that of `CC(=O)CN1Cc2ccccc2/C1=N\C(=O)Nc1ccccc1`, 3.19 (active).
To `O=C(NCc1ccccc1F)c1cccs1` belongs -0.158; to `Cc1cc2ccccc2n2c(SCC(=O)N3CCc4ccccc4C3)nnc12`, 0.115.
